Data from the supplement of paper PMC9492666.
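Note: breast cancer cell viability read out with the CCK-8 kit after co-treatment of each compound with the ferroptosis inducer RSL3.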

These compounds were tested on MDA-MB-231 (assay: relative cell viability, compound + RSL3, vs DMSO (fraction of DMSO control); higher = less growth inhibition). Details: 72 h.
Work on `CCN(CC)CCN(Cc1ccc(-c2ccc(C(F)(F)F)cc2)cc1)C(=O)Cn1c(SCc2ccc(F)cc2)nc(=O)c2c1CCC2` [Darapladib] + COC(=O)c1ccc([C@H]2c3[nH]c4ccccc4c3C[C@H](C(=O)OC)N2C(=O)CCl)cc1 [RSL3] yielded a relative cell viability of 0.232.
Work on `CC1=C(C)C(=O)C(C(CCCCCC(=O)O)c2ccccc2)=C(C)C1=O` (centres undefined) [Seratrodast] + COC(=O)c1ccc([C@H]2c3[nH]c4ccccc4c3C[C@H](C(=O)OC)N2C(=O)CCl)cc1 [RSL3] yielded a relative cell viability of 0.578.
Compound `CN(C)C(=O)Nc1cccc(-c2ccc(N(C)C)cc2)c1` [Atglistatin] + COC(=O)c1ccc([C@H]2c3[nH]c4ccccc4c3C[C@H](C(=O)OC)N2C(=O)CCl)cc1 [RSL3] has a relative cell viability of 0.562.
With `COC(=O)/C=C/c1cccc(N(Cc2ccc(-c3ccc(N(C)C)cc3)cc2)C(=O)C2CCCCC2)c1` [Fexaramine] + COC(=O)c1ccc([C@H]2c3[nH]c4ccccc4c3C[C@H](C(=O)OC)N2C(=O)CCl)cc1 [RSL3] the relative cell viability was 0.601.
Work on `CCCCCCS(=O)(=O)NC(=O)c1ccc(CSCc2ccc(-c3ccccc3)cc2)cc1` + COC(=O)c1ccc([C@H]2c3[nH]c4ccccc4c3C[C@H](C(=O)OC)N2C(=O)CCl)cc1 [RSL3] yielded a relative cell viability of 0.676.
For `CN1CC(O)C2=C/C(=N/NC(N)=O)C(=O)C=C21` (centres undefined) [Carbazochrome] + COC(=O)c1ccc([C@H]2c3[nH]c4ccccc4c3C[C@H](C(=O)OC)N2C(=O)CCl)cc1 [RSL3], the relative cell viability was 0.551.
With `CC[C@H](C)C(=O)O[C@H]1CCC=C2C=C[C@H](C)[C@H](CC[C@@H]3C[C@@H](O)CC(=O)O3)[C@H]21` [Mevastatin] + COC(=O)c1ccc([C@H]2c3[nH]c4ccccc4c3C[C@H](C(=O)OC)N2C(=O)CCl)cc1 [RSL3] the relative cell viability was 0.369.
With `CCC(C)(Oc1ccc(C2(c3ccc(OC(C)(CC)C(=O)O)cc3)CCCCC2)cc1)C(=O)O` (centres undefined) [Clinofibrate] + COC(=O)c1ccc([C@H]2c3[nH]c4ccccc4c3C[C@H](C(=O)OC)N2C(=O)CCl)cc1 [RSL3] the relative cell viability was 0.452.
In the case of `C[C@]12C=CC(=O)N[C@@H]1CC[C@@H]1[C@@H]2CC[C@]2(C)[C@@H](C(=O)Nc3cc(C(F)(F)F)ccc3C(F)(F)F)CC[C@@H]12` [Dutasteride] + COC(=O)c1ccc([C@H]2c3[nH]c4ccccc4c3C[C@H](C(=O)OC)N2C(=O)CCl)cc1 [RSL3], the relative cell viability is reported as 0.427.
`COc1ccc2c(c1)c(CC(=O)O)c(C)n2C(=O)c1ccc(Cl)cc1` [Indometacin] + COC(=O)c1ccc([C@H]2c3[nH]c4ccccc4c3C[C@H](C(=O)OC)N2C(=O)CCl)cc1 [RSL3] showed a relative cell viability of 0.61.
Compound `CC(C)C1=CC2=CC[C@@H]3[C@](C)(CCC[C@@]3(C)C(=O)O)[C@H]2CC1` [Abietic Acid] + COC(=O)c1ccc([C@H]2c3[nH]c4ccccc4c3C[C@H](C(=O)OC)N2C(=O)CCl)cc1 [RSL3] has a relative cell viability of 0.699.
In the case of `CCCCCCCCCCCCCCCC(=O)NCCO` [Palmidrol] + COC(=O)c1ccc([C@H]2c3[nH]c4ccccc4c3C[C@H](C(=O)OC)N2C(=O)CCl)cc1 [RSL3], the relative cell viability is reported as 0.77.
In the case of `CCOc1cc(CC(=O)N[C@@H](CC(C)C)c2ccccc2N2CCCCC2)ccc1C(=O)O` [Repaglinide] + COC(=O)c1ccc([C@H]2c3[nH]c4ccccc4c3C[C@H](C(=O)OC)N2C(=O)CCl)cc1 [RSL3], the relative cell viability is reported as 0.656.
Compound `Cc1cc(C)c(S(=O)(=O)N(CCc2cccc(Br)c2)Cc2ccc(-c3cccc(S(C)(=O)=O)c3)cc2)c(C)c1` + COC(=O)c1ccc([C@H]2c3[nH]c4ccccc4c3C[C@H](C(=O)OC)N2C(=O)CCl)cc1 [RSL3] has a relative cell viability of 0.475.
In the case of `CC(=O)N1CCN(c2ccc(OCC3COC(Cn4ccnc4)(c4ccc(Cl)cc4Cl)O3)cc2)CC1` (centres undefined) [Ketoconazole] + COC(=O)c1ccc([C@H]2c3[nH]c4ccccc4c3C[C@H](C(=O)OC)N2C(=O)CCl)cc1 [RSL3], the relative cell viability is reported as 0.488.
`COc1ccc(-c2c[nH]c3nccc(-c4ccsc4)c23)c(OC)c1` + COC(=O)c1ccc([C@H]2c3[nH]c4ccccc4c3C[C@H](C(=O)OC)N2C(=O)CCl)cc1 [RSL3] showed a relative cell viability of 0.665.
`COC(=O)c1cc(Cl)c(O)c(S(=O)(=O)Nc2cc(-c3ccccc3)c(F)cc2F)c1` + COC(=O)c1ccc([C@H]2c3[nH]c4ccccc4c3C[C@H](C(=O)OC)N2C(=O)CCl)cc1 [RSL3] showed a relative cell viability of 0.573.
`CC(O)(CC(=O)O)CC(=O)O` [Meglutol] + COC(=O)c1ccc([C@H]2c3[nH]c4ccccc4c3C[C@H](C(=O)OC)N2C(=O)CCl)cc1 [RSL3] was tested, and the relative cell viability was 0.613.
In the case of `CCCc1c(-c2ccccc2)[nH]n(-c2ccccn2)c1=O` [APX-115 free base] + COC(=O)c1ccc([C@H]2c3[nH]c4ccccc4c3C[C@H](C(=O)OC)N2C(=O)CCl)cc1 [RSL3], the relative cell viability is reported as 0.415.
Work on `CC1=C[C@]2(O)O[C@@]3(CC2=C(C)C)[C@@H](C)CC[C@@H]13` [Curcumenol] + COC(=O)c1ccc([C@H]2c3[nH]c4ccccc4c3C[C@H](C(=O)OC)N2C(=O)CCl)cc1 [RSL3] yielded a relative cell viability of 0.517.
In the case of `COC(=O)CN(c1ccc(CN(c2ccc(OCc3ccc(C)cc3)c(C(=O)OC)c2)S(=O)(=O)Cc2ccccc2)cc1)S(C)(=O)=O` + COC(=O)c1ccc([C@H]2c3[nH]c4ccccc4c3C[C@H](C(=O)OC)N2C(=O)CCl)cc1 [RSL3], the relative cell viability is reported as 0.626.
Compound `CC1(C)C[C@H]2C3=CC[C@@H]4[C@@]5(C)CC[C@H](O)[C@@](C)(CO)[C@@H]5CC[C@@]4(C)[C@]3(C)C[C@H](O)[C@@]2(CO)[C@@H](O)[C@@H]1O` [Gymnemagenin] + COC(=O)c1ccc([C@H]2c3[nH]c4ccccc4c3C[C@H](C(=O)OC)N2C(=O)CCl)cc1 [RSL3] has a relative cell viability of 0.657.
In the case of `CCc1c(-c2ccccc2)c(-c2ccccc2)nn1-c1ccccc1-c1cccc(OCC(=O)O)c1` + COC(=O)c1ccc([C@H]2c3[nH]c4ccccc4c3C[C@H](C(=O)OC)N2C(=O)CCl)cc1 [RSL3], the relative cell viability is reported as 0.741.
In the case of `O=C(O)Cc1cccc(OCCCN(Cc2cccc(C(F)(F)F)c2Cl)CC(c2ccccc2)c2ccccc2)c1` + COC(=O)c1ccc([C@H]2c3[nH]c4ccccc4c3C[C@H](C(=O)OC)N2C(=O)CCl)cc1 [RSL3], the relative cell viability is reported as 0.686.
In the case of `NC(N)=N/N=C/c1cccc(Cl)c1Cl` [Raphin1 acetate] + COC(=O)c1ccc([C@H]2c3[nH]c4ccccc4c3C[C@H](C(=O)OC)N2C(=O)CCl)cc1 [RSL3], the relative cell viability is reported as 0.603.
With `C=C(C)[C@@H]1CC[C@]2(C)CC[C@]3(C)[C@H](CC[C@@H]4[C@@]5(C)CCC(=O)C(C)(C)[C@@H]5CC[C@]43C)[C@@H]12` + COC(=O)c1ccc([C@H]2c3[nH]c4ccccc4c3C[C@H](C(=O)OC)N2C(=O)CCl)cc1 [RSL3] the relative cell viability was 0.688.
`N#Cc1c(O)c2c(-c3ccc(-c4ccccc4O)cc3)csc2[nH]c1=O` + COC(=O)c1ccc([C@H]2c3[nH]c4ccccc4c3C[C@H](C(=O)OC)N2C(=O)CCl)cc1 [RSL3] gave a relative cell viability of 0.423.
Work on `Cc1nc(Nc2cnn(C3CCNCC3)c2)nc2c1N(C)C(=O)c1cc3ccccc3cc1N2C` + COC(=O)c1ccc([C@H]2c3[nH]c4ccccc4c3C[C@H](C(=O)OC)N2C(=O)CCl)cc1 [RSL3] yielded a relative cell viability of 0.287.
With `COc1cc(O)c2c(c1)O[C@H](c1ccc(O)cc1)CC2=O` [Sakuranetin] + COC(=O)c1ccc([C@H]2c3[nH]c4ccccc4c3C[C@H](C(=O)OC)N2C(=O)CCl)cc1 [RSL3] the relative cell viability was 0.645.
`Nc1ncnc2c1ncn2C1OC(COP(=O)(O)O)C(O)C1O` (centres undefined) [Adenosine 5'-monophosphate monohydrate] + COC(=O)c1ccc([C@H]2c3[nH]c4ccccc4c3C[C@H](C(=O)OC)N2C(=O)CCl)cc1 [RSL3] was tested, and the relative cell viability was 0.622.
In the case of `C=CC[S+]([O-])C[C@H](N)C(=O)O` (some centres undefined) [Alliin] + COC(=O)c1ccc([C@H]2c3[nH]c4ccccc4c3C[C@H](C(=O)OC)N2C(=O)CCl)cc1 [RSL3], the relative cell viability is reported as 0.704.
`C/C=C(\CC[C@@H](C)[C@H]1CC[C@H]2[C@@H]3CC=C4C[C@@H](O)CC[C@]4(C)[C@H]3CC[C@]12C)C(C)C` [Fucosterol] + COC(=O)c1ccc([C@H]2c3[nH]c4ccccc4c3C[C@H](C(=O)OC)N2C(=O)CCl)cc1 [RSL3] gave a relative cell viability of 0.694.
`CC[C@H]1[C@@H](O)[C@@H]2[C@H](CC[C@]3(C)[C@@H]([C@H](C)CCC(=O)O)CC[C@@H]23)[C@@]2(C)CC[C@@H](O)C[C@@H]12` [Obeticholic Acid] + COC(=O)c1ccc([C@H]2c3[nH]c4ccccc4c3C[C@H](C(=O)OC)N2C(=O)CCl)cc1 [RSL3] gave a relative cell viability of 0.543.
`COc1ccc2[nH]cc(CCNC(C)=O)c2c1` [Melatonine] + COC(=O)c1ccc([C@H]2c3[nH]c4ccccc4c3C[C@H](C(=O)OC)N2C(=O)CCl)cc1 [RSL3] gave a relative cell viability of 0.465.
Compound `CCOC(=O)C(C)(C)Oc1ccc(Cl)cc1` [Clofibrate] + COC(=O)c1ccc([C@H]2c3[nH]c4ccccc4c3C[C@H](C(=O)OC)N2C(=O)CCl)cc1 [RSL3] has a relative cell viability of 0.619.
Compound `O=C(CCCCc1ccc2c(c1)OCO2)N1CCCCC1` + COC(=O)c1ccc([C@H]2c3[nH]c4ccccc4c3C[C@H](C(=O)OC)N2C(=O)CCl)cc1 [RSL3] has a relative cell viability of 0.562.
For `O=C(Nc1ccncc1)c1cc([N+](=O)[O-])ccc1Cl` + COC(=O)c1ccc([C@H]2c3[nH]c4ccccc4c3C[C@H](C(=O)OC)N2C(=O)CCl)cc1 [RSL3], the relative cell viability was 0.438.
`CCCCCCCCCCCC1=C(O)C(=O)C=C(O)C1=O` [Embelin] + COC(=O)c1ccc([C@H]2c3[nH]c4ccccc4c3C[C@H](C(=O)OC)N2C(=O)CCl)cc1 [RSL3] was tested, and the relative cell viability was 0.471.
For `O=C(O)C(=O)Nc1sc2c(c1C(=O)O)CCNC2` + COC(=O)c1ccc([C@H]2c3[nH]c4ccccc4c3C[C@H](C(=O)OC)N2C(=O)CCl)cc1 [RSL3], the relative cell viability was 0.648.
